Most compounds without a hit are left out; they make up all but 3.8% or so of the library.
CBFb-RUNX1 inh: CBF-beta/RUNX1 interaction disruption; Q01196+Q13951; AlphaScreen CBFb-His/RUNX1-biotin binding, biochemical; Potency, µM (series often up to 59.8 µM), without a hit: at the top dose activity, negative = inhibition, hits mostly inhibitors; 230,000 tested, under 10 active; AID 1477; note: % of control where 0% means no effect
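AlphaScreen binding: CBFb-His and RUNX1-biotin (30 nM each) preincubated 20 min, compound added for 15 min, then nickel and streptavidin beads for 90 min, all at room temperature. Disruption of the interaction by any mechanism counts as activity.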
PLK1 PBD block: inhibitors of human PLK1 polo-box domain binding. P53350. Plk1 PBD binding of FITC phosphopeptide, fluorescence polarization. Potency, µM, for the others: max response, negative = inhibition, hits mostly inhibitors. 2.8% of 360,000 active. AID 720504; note: potency is the fitted concentration of half-maximal effect; series mostly up to about 57 µM; % is set by controls: 0 for no effect and ±100 for the full control effect; nearly all actives have a fitted effect of over 65% in size
Target sequence (P53350 whole entry, looked up, the tested form may be a part): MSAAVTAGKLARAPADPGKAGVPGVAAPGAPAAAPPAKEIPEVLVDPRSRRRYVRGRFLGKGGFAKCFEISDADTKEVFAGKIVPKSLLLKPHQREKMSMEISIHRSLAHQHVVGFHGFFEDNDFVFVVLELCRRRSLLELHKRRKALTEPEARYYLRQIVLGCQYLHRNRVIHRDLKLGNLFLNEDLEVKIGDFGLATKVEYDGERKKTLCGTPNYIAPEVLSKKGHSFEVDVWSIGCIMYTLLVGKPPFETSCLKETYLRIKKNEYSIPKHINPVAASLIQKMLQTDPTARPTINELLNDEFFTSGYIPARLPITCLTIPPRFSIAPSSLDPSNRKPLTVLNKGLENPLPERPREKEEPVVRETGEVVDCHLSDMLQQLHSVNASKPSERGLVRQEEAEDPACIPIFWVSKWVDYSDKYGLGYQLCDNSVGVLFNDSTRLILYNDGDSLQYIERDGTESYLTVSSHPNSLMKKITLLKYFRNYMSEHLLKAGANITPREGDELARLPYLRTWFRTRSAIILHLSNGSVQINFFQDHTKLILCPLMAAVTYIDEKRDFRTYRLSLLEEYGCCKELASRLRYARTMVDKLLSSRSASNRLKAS
KCNH2 3.1 inh: KCNH2 3.1 (human) potassium channel inhibition. U2OS KCNH2 3.1, thallium flux FluxOr; hits give low values. activity change, % (tested at about 1.8 µM). 0.95% of 340,000 active. AID 720553;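 active = maximum activity change below -70%; inconclusive = maximum activity change from -70% to -50%; inactive = maximum activity change above -50%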;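 note: thallium influx rate constant from kinetic fluorescence after stimulation buffer; % is set by controls: 0 for no effect and ±100 for the full control effect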
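Virally transduced U2OS (3.1 isoform, 4 h infection in dark at RT) → overnight 37 C → FluxOr + Red40 in HBSS/HEPES, 45 min → stimulation buffer, 2 min kinetic read → rate constant vs DMSO controls.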
VDR inh: inhibitors of human vitamin D receptor. VDR-SRC2-3 peptide fluorescence polarization, 2 h. 0.93% of 400,000 active. AID 504847. Potency, µM, inactives show max response, negative = inhibition, most hits filed as inhibitors; note: potency is the fitted concentration of half-maximal effect; % is set by controls: 0 for no effect and ±100 for the full control effect
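Inhibition of the VDR/SRC2-3 peptide interaction is quantified by fluorescence polarization. Compounds (23 nl, pintool) incubate with the reagents for 2 hours at ambient room temperature.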
hERG WT inh: blocks the wildtype human KCNH2 potassium channel | Q12809 | activity change, % at 1.84 µM | U2OS, BacMam KCNH2, thallium flux FluxOr; hits give low values | 0.37% of 340,000 active;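 active = maximum activity change below -70%; inconclusive = maximum activity change between -70% and -50%; inactive = maximum activity change above -50%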; note: % is set by controls: 0 for no effect and ±100 for the full control effect
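U2OS cells were transduced with wild-type KCNH2 virus (2.03 x 10^8 / mL) for 4 h at room temperature, then cultured overnight at 37 C. Thallium flux was read with FluxOr dye. Rate constants were normalized to DMSO controls.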
MBNL1 CUG block: blocks human MBNL1 binding to CUG repeat RNA. Q9NR56. 0.036% of 280,000 active. Potency, µM (doses to about 57.5 µM), for inactives: at the top dose activity change, negative = inhibition, hits mostly inhibitors. AID 2675. TR-FRET MBNL1-His/biotin-(CUG)12 binding, 665/545 ratio; active = well fitted inhibition curve with a large enough effect in the signal ratio, with a control signal flat, not every such curve was filed as active; inconclusive = small, poorly fitted or top-dose-only effect, or effect the other way, or a change in a side signal; inactive = no such curve, though single readings can be large or run the other way; the % refers to the signal ratio; note: potency is the fitted concentration of half-maximal effect; % is set by controls: 0 for no effect and ±100 for the full control effect
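Ratiometric TR-FRET (665 over 545 nm, excitation 340 nm) tracks disruption of MBNL1-His/biotin-(CUG)12 complex after 60 min at room temperature, with compounds at 92 nM to 58 uM final.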
* hit, by the source's call; ? = inconclusive; . = no result shown; [ ] = remark or other dose. Unless noted, calls come from the whole dose curve; as a rule, active = well fitted curve in the direction sought with a large enough effect; inconclusive = small, poorly fitted or top-dose-only effect, or another doubt; inactive = no such curve, though single readings can be large; an effect the other way counts as inactive or inconclusive.

SMILES | CBFb-RUNX1 inh | PLK1 PBD block | KCNH2 3.1 inh | VDR inh | hERG WT inh | MBNL1 CUG block
CC(C)C(Cl)=NOC(=O)Nc1ccc(F)cc1 | . | 13µM* | 18 | ? | -12 | .
O=C(NCCCN1CCOCC1)NC12CC3CC(CC(C3)C1)C2 | 5% | -2% | -17 | -6% | 0 | 5%
CCN(CC)CCC(c1ccc(N(C)C)cc1)c1c(OC)cc(OC)c2c1OC(=O)CC2c1ccc(OC)cc1 (stereo unspecified) | ? | . | . | 0% | . | .
CCOC(=O)C1(Cc2cccc(OC)c2)CCN(Cc2cc(OC)ccc2OC)CC1 | 7% | -6% | ? | 7% | 20 | -27%
Cc1ccc(S(=O)(=O)Nc2nnc(C(C)(C)C)s2)cc1 | . | 24µM* | 18 | -25% | -12 | -14%
Cc1ccc(O)c(CP(=O)(c2ccccc2)c2ccccc2)c1 | 2% | 1% | 9 | -6% | -13 | -3%
COc1ccc(CCNC(=O)C23CN(Cc4ccccc4)CC2C(c2cccc([N+](=O)[O-])c2)=NO3)cc1 (stereo unspecified) | -17% | 0% | 5 | -19% | -9 | 24%
N#C/C(=C\c1ccccc1)C(=O)N(c1ccccn1)C1CCCCC1 | 0% | -13% | -31 | 25µM* | 5 | -13%
S=C(NCCCN1CCOCC1)N1CCN(c2nc(-c3ccc(Cl)cc3)cs2)CC1 | 3% | -17% | -71* | -10% | -13 | 23%
Cn1c(SCC(=O)c2ccccc2)nnc1-c1ccc(O)cc1 | -2% | -8% | -31 | -21% | 2 | -3%
O=C1Nc2ccccc2SC1c1ccccc1 (stereo unspecified) | . | -13% | 1 | ? | -4 | 1%
CCN(CC)c1nn2c(=O)c(C(=O)NCc3cccc(C)c3)cnc2s1 | . | . | . | 12% | . | .
CC(=O)C1=C(O)C(=O)N(c2cc(C(C)(C)C)on2)C1c1ccc(Br)cc1 (stereo unspecified) | -9% | ? | -82* | ? | 2 | 23%
CCOc1cc(/C=C2\CN(CC)C/C(=C\c3ccc(O)c(OCC)c3)C2=O)ccc1O | . | -8% | -1 | ? | 2 | -8%
COC(=O)c1cccc(NC(=O)c2ccccc2)c1 | 8% | 1% | 20 | 3% | -7 | -7%
Cc1cc(C)cc(N2C(=O)c3nccnc3C2=O)c1 | 10% | -12% | -8 | -19% | -5 | 7%
Cn1nnnc1SCC1=C(C(=O)O)N2C(=O)C(NC(=O)C(O)c3ccccc3)C2SC1 (stereo unspecified) | 9% | . | . | 50µM* | . | .
CCc1ccc2nc(N(CCCN(C)C)C(=O)c3ccc(C(=O)c4ccccc4)cc3)sc2c1 | . | 2% | -89* | -15% | 0 | 9%
CCCn1c(SCC(=O)Nc2cc(S(=O)(=O)N3CCOCC3)ccc2Cl)n[nH]c1=O | 1% | -19% | -11 | -11% | -4 | -17%
COc1ccc(-c2cc3nc(C)c(CCC(=O)N4CCN(c5cccc(Cl)c5)CC4)c(C)n3n2)c(OC)c1 | . | . | . | -5% | . | .
CCOC(=O)C1=NOC2(C1)C(=O)Nc1ccc(OC(F)(F)F)cc12 (stereo unspecified) | . | 3% | . | . | . | .
CCOC(=O)C1(CCOc2ccccc2)CCN(Cc2cc(OC)ccc2OC)CC1 | . | 5% | -88* | -4% | -80* | -6%
O=C(Nc1ccccc1N1CCN(C(=O)c2ccc(Cl)cc2)CC1)c1ccc([N+](=O)[O-])o1 | . | -9% | -93* | 2% | -94* | ?
N#CC1(NC(=O)COC(=O)c2ccccc2[N+](=O)[O-])CCCCC1 | . | -4% | 16 | -1% | -4 | .
O=c1nc2c(O)cccn2c2c1c(=O)[nH]c1ccccc12 | 6% | 24µM* | -6 | 2% | -2 | ?
SMILES | CBFb-RUNX1 inh | PLK1 PBD block | KCNH2 3.1 inh | VDR inh | hERG WT inh | MBNL1 CUG block
COc1ccc2c3c(c(=O)oc2c1)C1O[C@](CCCCN2C(=O)c4ccccc4C2=O)(Cc2cc(OC)c(OC)cc21)O3 | . | . | . | . | . | -4%[11.5 µM]
COC(=O)c1ccc(CSc2nnc(N)s2)cc1 | 1% | -3% | 4 | 13% | 4 | -3%
Cc1cccc(C)c1Nc1oc(-c2ccccc2)nc1-c1cccc2ccccc12 | 21% | . | . | 0% | . | .
NC(=O)c1c(NC(=S)Nc2ccc(F)cc2)sc2c1CCCC2 | 2% | ? | 8 | -19% | 4 | 187%
N=c1c2c(-c3ccccc3)c(-c3ccccc3)n(Cc3ccco3)c2ncn1CCCN1CCOCC1 | -6% | 25% | -78* | -14% | -4 | -4%
CCOC(=O)c1ccc(N2C(=O)c3n[nH]c(-c4ccco4)c3C2c2ccc(OCC)cc2)cc1 (stereo unspecified) | . | . | . | -4% | . | .
CCCS(=O)(=O)c1nnnn1-c1cccc(OC)c1 | 20% | 13µM* | -14 | ? | 7 | -5%
CCOC(=O)c1cc(CC)sc1/N=C/C1C(=O)CC(C)(C)CC1=O | -2% | 5% | -75* | -19% | -25 | 0%
CC(C)CN(CC(C)C)C(=O)c1cccc(S(=O)(=O)N2CCc3ccccc32)c1 | 11% | 24µM* | 9 | 31% | -4 | -6%
CSc1nnc(Cn2c(=O)sc3ccccc32)n1CCc1ccccc1 | 1% | 21µM* | 3 | -27% | -4 | 8%
O=[N+]([O-])c1ccccc1N/N=C\c1ccccc1Cl | -10% | -5% | 0 | 21% | -7 | ?
Cc1ccccc1N1C(S)=C(C#N)C(=O)NC1c1ccco1 (stereo unspecified) | -27% | ? | 6 | 79µM* | -4 | 3%
COc1ccc2oc(=O)c(C(=O)NCCc3c(C)[nH]c4c(C)cccc34)cc2c1 | . | . | . | 2% | . | .
Cc1ccccc1NC(=O)CSC1=Nc2ccccc2C2=NC(CCC(=O)NCc3ccccc3)C(=O)N12 (stereo unspecified) | . | . | . | -8% | . | .
CCOC(=O)c1c(-c2ccccc2)oc2ccc(O)c(CN3CCOCC3)c12 | 11% | 12µM* | 7 | -21% | 3 | 8%
CCc1cc2c(=O)n(Cc3ccco3)c(SCc3c(C)noc3C)nc2s1 | -1% | -24% | -16 | 79µM* | -4 | -1%
CCCCC/C=C\C/C=C\C/C=C\C/C=C\CCCCCC(=O)NCC(=O)O | 14% | . | . | -2% | . | .
COc1cccc(CN2CCN(C(=S)NCc3ccc(Cl)cc3)CC2)c1 | 0% | -1% | -75* | -2% | 15 | -6%
COc1ccc(N)cc1S(=O)(=O)Nc1ccccc1Cl | -11% | -9% | -1 | -7% | 18 | -5%
COc1ccc(-c2cc(CNS(=O)(=O)c3ccc(NC(C)=O)cc3)on2)cc1 | . | 8% | 8 | -21% | 5 | -2%
COC(=O)CC[C@@H](C(=O)O)N1C(=O)c2ccccc2C1=O | 1% | -2% | 8 | -5% | 20 | -5%
NC(=O)C1CCN(CC(O)COc2ccc(-c3ccccc3)cc2)CC1 (stereo unspecified) | . | -17% | -86* | -14% | 15 | -3%
CCCOc1cccc(-c2nn(-c3ccccc3)cc2/C=C(\C#N)C(=O)NCCCn2ccnc2)c1 | -23% | -10% | 0 | -3% | -187* | 13%
COc1ccc(CNC(=O)N2CCN(c3cccc(C)c3C)CC2)cc1OC | . | -1% | 23 | 5% | 5 | -5%
S=C(Nc1ccccc1Cl)Nc1ccc(Cl)cc1Cl | 3% | ? | -7 | -14% | 0 | -8%
Nc1ccc2c3c(cccc13)C(=O)N(c1ccccc1)C2=O | -3% | 1.3µM* | -6 | -11% | -1 | ?
Cc1ccc(-c2nn(CCC(=O)O)cc2/C=C\C(=O)c2ccc(Br)cc2)cc1 | -3% | 38µM* | 3 | 35µM* | 8 | -4%

Assay outcomes deposited in PubChem by National Center for Advancing Translational Sciences (NCATS).
